Source: PubChem BioAssay AID652115 (Broad Institute, 2013)
The whole screen tested about 330,000 compounds, of which about 3,800 (1.2%) were called active. Only a selection was taken, and actives are over-represented in it overall. Values without a mark were called inactive. Cut-off read from the data, not from the text of the source: active = inhibition above about 15%; inconclusive = no clear call, values can overlap the other calls; inactive = below that.

target: NAD-dependent protein deacylase sirtuin-5, mitochondrial (Homo sapiens) (UniProt Q9NXA8); assay: SIRT5 desuccinylase inhibitors, primary screen, biochemical, fluorescence imaging, single point, set 5 (AID 652115); details: Purified SirT5, succinyl-peptide AMC, trypsin-coupled fluorescence; at 15 µM; hits give high values
Sequence (Q9NXA8 whole entry, looked up): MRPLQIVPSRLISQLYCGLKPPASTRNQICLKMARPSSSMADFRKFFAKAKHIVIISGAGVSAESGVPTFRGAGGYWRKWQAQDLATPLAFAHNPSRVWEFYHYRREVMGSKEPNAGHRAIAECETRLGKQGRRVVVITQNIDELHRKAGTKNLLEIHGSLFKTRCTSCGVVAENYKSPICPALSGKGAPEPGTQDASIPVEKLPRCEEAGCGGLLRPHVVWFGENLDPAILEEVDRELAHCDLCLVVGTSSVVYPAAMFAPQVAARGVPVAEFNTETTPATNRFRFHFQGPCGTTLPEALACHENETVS

| SMILES | inhibition |
| --- | --- |
| CCNC(=O)C[C@@H]1CC[C@@H]2[C@H](COc3ccc(NC(=O)Nc4cccc(C)c4)cc3C(=O)N2C)O1 | -1.08% |
| CCCC#Cc1cnc2c(c1)C(=O)N([C@H](C)CO)C[C@H](C)[C@@H](CN(C)C(=O)c1cccnc1)O2 | -3.74% |
| CC(C)NC(=O)Nc1cccc2c1O[C@H](CN(C)S(=O)(=O)c1cccs1)[C@@H](C)CN([C@H](C)CO)C2=O | 23.7% (active) |
| CCCNC(=O)N(C)C[C@H]1Oc2ncc(-c3cccc(C#N)c3)cc2C(=O)N([C@@H](C)CO)C[C@H]1C | 0.845% |
| C[C@@H]1CN([C@@H](C)CO)C(=O)c2c(c3ccccc3n2C)-c2ccccc2CO[C@@H]1CN(C)S(=O)(=O)c1ccc(F)cc1 | 3.02% |
| COC(=O)C(CC#Cc1ccc2c(c1)[C@]1(C(=O)N2)[C@H](c2ccc(O)cc2)N2[C@H](c3ccccc3)[C@H](c3ccccc3)OC(=O)[C@H]2[C@@H]1C(=O)NC[C@H](O)c1ccccc1)C(=O)OC | 5.09% |
| CN1C(=O)c2cc(NS(=O)(=O)c3ccc(Cl)cc3)ccc2OC[C@@H]2O[C@H](CC(=O)O)CC[C@@H]21 | -0.474% |
| O=C(C[C@H]1C[C@@H]2c3cc(NC(=O)CC4CC4)ccc3O[C@@H]2[C@H](CO)O1)NCc1ccccn1 | -3.34% |
| C[C@H]1CN([C@@H](C)CO)C(=O)c2cc(C#CC3CCCC3)cnc2O[C@H]1CN(C)C(=O)c1ccncc1 | 5.96% |
| CCOC(=O)c1cnc2nc(SCc3ccccc3Cl)[nH]n2c1=O | -0.638% |
| C[C@H](CO)N1C[C@H](C)[C@@H](CN(C)S(C)(=O)=O)OCCCC[C@H](C)Oc2ccc(NC(=O)Nc3cccc4ccccc34)cc2C1=O | -3.3% |
| CCC(=O)N1CC(=O)N2[C@H](CO)[C@@H](c3ccc(-c4ccc(C(=O)N(C)C)cc4)cc3)[C@H]2C1 | -3.02% |
| COC(=O)c1ccc([C@@H](O)[C@H](C)C(=O)CC(=O)OC(C)(C)C)cc1 | 37.8% (active) |
| Cc1ccc(C(=O)COC(=O)CCN2C(=O)C3C4CCC(C4)C3C2=O)cc1C (stereo not given) | -2.42% |
| COc1ccc(NC(=O)c2ccccc2CC[N+](=O)[O-])cc1 | -2.27% |
| CN1CCN(C(=O)C[C@@H]2C=C[C@@H](NS(=O)(=O)c3cccc(F)c3)[C@@H](CO)O2)CC1 | 1.94% |
| Cc1cc([N+](=O)[O-])ccc1NC1CCCC1 | 21.2% (active) |
| C[C@@H]1CCCCO[C@@H](CN(C)S(C)(=O)=O)[C@H](C)CN([C@@H](C)CO)C(=O)c2cc(NS(=O)(=O)c3ccc(F)cc3)ccc2O1 | 1.65% |
| O=C(C[C@H]1CC[C@@H]2[C@H](COC[C@H](O)CN2S(=O)(=O)c2ccc(Cl)cc2)O1)N[C@@H]1CCN(Cc2ccccc2)C1 | 0.669% |
| O=C(NC(c1ccc(Cl)cc1)c1cnccn1)C1CCN(Cc2ccc(Cl)cc2)CC1 (stereo not given) | 18.2% (active) |
| COCC(=O)N(C)C[C@@H]1Oc2cc(C#CCC(C)C)ccc2S(=O)(=O)N([C@@H](C)CO)C[C@@H]1C | 15.3% (active) |
| CCCCNC(=O)C[C@@H]1C[C@@]2(C(=O)OCC)CCC=C2N(Cc2ccco2)C1=O | 4.42% |
| O=C(C[C@@H]1CC[C@@H]2[C@H](COC[C@H](O)CN2Cc2cccc(C(F)(F)F)c2)O1)NCc1ccc(F)cc1 | 16.6% (active) |
| C[C@H](NC(=O)[C@H]1N[C@H]2c3ccc(-c4ccc(C(=O)N(C)C)cc4)c(=O)n3C[C@H]2[C@@H]1CO)c1ccccc1 | -55.5% |
| C[C@@H]1CN([C@H](C)CO)C(=O)c2cc(NC(=O)C3CC3)ccc2O[C@@H]1CN(C)C | -4.11% |
| CN(C)C(=O)C[C@H]1C=C[C@@H](NC(=O)C2CCC2)[C@@H](CO)O1 | -0.42% |
| C[C@H]1CN([C@@H](C)CO)C(=O)c2c(c3ccccc3n2C)-c2ccccc2CO[C@H]1CN(C)S(=O)(=O)c1ccc(C#N)cc1 | 3.54% |
| C[C@H](NC(=O)C[C@@H]1CC[C@H](NC(=O)CN2CCOCC2)[C@H](CO)O1)c1ccccc1 | -3.17% |
| CCC(=O)Nc1ccc2c(c1)C(=O)N(C)C[C@@H](OC)[C@H](C)CN(Cc1cccnc1)[C@@H](C)CO2 | -0.588% |
| O=C(Nc1cc(Cl)cc(Cl)c1)N[C@@H]1CC[C@H](CCNS(=O)(=O)c2cccc(F)c2)O[C@H]1CO | 2.03% |
